# Screens as filed in PubChem.
# Sampled rows, rich in hits. Any-hit rate of the full collection: about 2.4%.
# STAT1 blocker: STAT1 signaling inhibitors, primary screen, cell-based, HTS, luciferase reporter. NIH 3T3 STAT1-luciferase reporter, IFN-gamma, luminescence. 200,000 tested, 0.35% active. inhibition, % at 5.5 µM;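 active = inhibition above a set limit, the mean inhibition across all tested compounds plus 3 SD, cut at about 34% in these data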;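 also: 0% = IFN-gamma with DMSO and 100% = IFN-gamma with 300 µM nifuroxazide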
# HSF1 inhib: HSF1 inhibitors in luciferase reporter cells, primary screen, cell-based, NIH3T3, luminescence. 300,000 tested, 0.77% active. NIH3T3-HGL HSE-luciferase, MG132-induced, luminescence 8 h; hits give low values. activity change, negative = inhibition, % at 7.5 µM (by protocol). AID 2098, 2009;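 active = more than half of replicate wells show activity change below -50%, luminescence cut by over half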;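 also: luciferase reports HSF-1 transcriptional activity via heat shock element; 0% = median of DMSO wells and -100% = zero luminescence signal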
# HSP90 inh: HSP90 inhibitors, primary screen, cell lysate, luminescence; Heat shock protein HSP 90 (rabbit reticulocyte lysate; luciferase refolding); Rabbit reticulocyte lysate, luciferase refolding luminescence, 3 h; inhibition, % at 5.6 µM; 290,000 tested, 0.91% active;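 active = inhibition above the screen-wide mean plus 3 SD, computed separately per campaign, cut at about 16% in these data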;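 also: 0% = DMSO wells and 100% = 60 µM geldanamycin wells; inhibitors lower the luminescence because luciferase stays unfolded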
# STAT3 inh: IL-6 driven STAT3 reporter inhibitors, primary screen, U3A cells, luciferase, luminescence, MLSCN library. AID 862, 2007. 190,000 tested, 0.89% active. IL-6 STAT3-luciferase reporter; host cell line lacks STAT1. inhibition, % at 5.5 µM;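 active = inhibition above the mean inhibition across all screened compounds plus 3 SD, cut at about 44% in these data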;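 also: 0% = DMSO only wells and 100% = 100 µM nifuroxazide control wells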
# TRAIL sens C8: viability loss with TRAIL in NB7+C8 cells, primary screen, TRAIL sensitizer project, cell-based, ATPlite luminescence | AID 624354, 2012 | 360,000 tested, 1% active | inhibition (viability loss, TRAIL sensitization), % at 10 µM;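 active = compounds causing at least 50% loss of cell viability in the single-dose screen, relative to plate controls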
# PPC-1+TRAIL kill: compounds killing PPC-1 cancer cells with TRAIL present, primary screen, TRAIL potentiator project, ATPLite luminescence, uHTS; PPC-1 cells + TRAIL, ATPLite viability luminescence; cell killing (% activity), % at 4 µM or 5 µM; 220,000 tested, 0.41% active; AID 1443, 2008;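 active = cell killing above 50% in the first pass at 4 µM, then a duplicate retest at 5 µM averaging 50% or more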;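 also: plate controls were cells with TRAIL plus DMSO for no effect and medium-only wells lacking cells for full effect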
# Numbers without * were called inactive; . = no result given.
SMILES,STAT1 blocker,HSF1 inhib,HSP90 inh,STAT3 inh,TRAIL sens C8,PPC-1+TRAIL kill
COc1cc(OC)nc(Oc2ccccc2C(=O)Oc2ccc(C)cc2)n1,2,-3,1,2,-7,-5
Cc1ccnc(NS(=O)(=O)c2ccc(NC(=O)COc3ccccc3)cc2)n1,-3,-88*,-3,0,-7,6
CCc1cccc2c(C(=O)COC(=O)c3ccc([N+](=O)[O-])s3)c[nH]c12,25,-69*,3,2,0,-5
CCOC(=O)c1cnc2ccccc2c1Nc1ccc2c(c1)OCCO2,3,-61*,6,19,16,1
COC(=O)C[C@@H]1OC[C@H](C(C)C)N1S(=O)(=O)c1ccc(C)cc1,.,.,.,.,-4,.
Cc1c(C(=O)O)cccc1-n1c(C)cc(/C=N/Nc2ccc([N+](=O)[O-])cn2)c1C,.,-1,-2,.,-17,2
O=C1Nc2ccccc2-c2nnnn2C1N1CCC(Cc2ccccc2)CC1 (centres undefined),.,.,.,.,-16,.
COc1ccc2nc3cc(Cl)ccc3c(Nc3ccc(O)c(CN4CCN(C)CC4)c3)c2c1,.,.,.,.,74*,.
OCC1OC(n2cnc3c(SCc4ccccc4)ncnc32)C(O)C1O (centres undefined),.,.,.,.,55*,.
CC(C)Oc1ccc(CNC(=S)N/N=C/c2ccc([N+](=O)[O-])cc2)cc1,-13,-67*,-2,3,-7,-21
N#Cc1c(N)[nH]c(C(=O)c2ccccc2)c1-c1ccccc1Br,.,.,.,.,-5,.
O=C(Nc1ccc(N2CCN(C(=O)c3ccccc3)CC2)c(Cl)c1)c1ccco1,7,.,6,19,19,28
Cc1nc(Cn2c3ccc(NC(=S)NC4CCCCC4)cc3c(=O)n2C)cs1,.,.,.,.,-19,.
CCc1nc2ccc(C(=O)N3CCN(C(=O)c4ccco4)CC3)cn2c1N(C)C(=O)c1cccc(OC)c1,.,.,.,.,0,.
COc1ccc(CCNc2ncnc3c2oc2ccccc23)cc1OC,25,-1,-1,80*,15,5
O=C(CSc1nc2cc(Cl)ccc2s1)Nc1cccc(S(=O)(=O)N2CCOCC2)c1,3,-54*,3,6,10,6
COc1ccc(Cc2c(-c3cccc(Cl)c3)nc3ccc(C)cn23)c(C)c1,.,.,.,.,-6,.
CCN1C(=S)SC(=O)C1=C1C=C(C)N(Cc2ccco2)C(C)=C1,-104,-54*,9,-10,-8,19
Cc1cccc(CNC(=O)c2sc(=O)n(Cc3ccc(S(C)(=O)=O)cc3)c2C)c1,.,.,.,.,0,.
COC(=O)C1=C(C)N(Cc2ccccc2)C(=NCc2ccc(OC)cc2)N[C@H]1c1cccc(F)c1,.,6,0,.,16,.
Cc1ccc(CCNC(=O)CN2CCN(Cc3ccccc3F)C2=O)cc1,-8,1,1,3,-7,17
CC(C)(C)S(=O)N1Cc2cc(CO)cc(CCO)c2[C@H]1CCO (some centres undefined),.,.,.,.,-9,.
O=C(Cc1cccs1)Nc1cccc(-c2nc3cc4ccccc4cc3[nH]2)c1,-107,39,3,9,73*,47
Cc1ccc(S(=O)(=O)c2ccc([N+](=O)[O-])o2)cc1,.,.,.,.,92*,.
CCC(=O)N1CCN(c2ccc(Cl)cc2NC(=O)c2ccc([N+](=O)[O-])o2)CC1,.,16,7,.,29,.
SMILES,STAT1 blocker,HSF1 inhib,HSP90 inh,STAT3 inh,TRAIL sens C8,PPC-1+TRAIL kill
COc1ccc2nc(COC(=O)c3cccs3)c(C(C)=O)[n+]([O-])c2c1,.,-54*,5,.,-14,0
CNC(=O)c1ccc(-c2cc3onc(-c4ccccc4)c3c(=O)n2C)cc1,.,.,.,.,10,.
COc1ccc(Cn2nnnc2C(c2ccccc2Cl)N2CCC(C(N)=O)CC2)cc1 (centres undefined),-8,-51*,-1,2,0,14
C/C(=N\NC(=O)c1ccc(NS(=O)(=O)c2cccs2)cc1)c1ccc2c(c1)OCO2,-7,-2,-2,3,1,-1
N/C(=N\OC(=O)c1cccc(Cl)c1)c1ccncc1,-47,3,2,21,0,4
CCCn1c(O)c(N=NC(=O)c2ccco2)c2ccccc21,0,-55*,4,-1,9,26
N#C/C(=C\c1ccc(OCc2ccc(C(=O)O)cc2)cc1)C(=O)N1CCOCC1,69*,-51*,73*,89*,22,6
O=C(Nc1cccc(C(=O)N2CCOCC2)c1)C1CCCCC1,.,.,.,.,8,.
Cc1nc(Nc2ccccc2)sc1-c1ccccc1,-104,46,-5,15,66*,33
O=C1C(Cl)=C(NCCCN2CCOCC2)C(=O)c2ccccc21,.,.,.,.,83*,.
Cn1ccnc1C1CCCCN1C(=O)c1cc(COc2ccc(F)cc2Cl)on1 (centres undefined),-3,-77*,-1,11,3,9
CN(c1ccc(O)cc1)c1nc(-c2cccs2)cs1,-44,-1,0,4,9,.
C=CCNc1ncnc2c1ncn2C1OC(CO)C(O)C1O (centres undefined),17,-9,-2,22,57*,11
CC1CCc2c(sc(NC(=O)CSc3ncn[nH]3)c2C#N)C1 (centres undefined),.,-33,7,.,-2,8
COc1ccc(CCNc2nc(C)nc3c2oc2ccccc23)cc1OC,16,1,0,34,12,23
COc1cc(NCCCCCCN)c2ncccc2c1OC,.,.,.,.,-12,.
COC(=O)[C@]12CCCCC=C1N(Cc1ccc3c(c1)OCO3)C(=O)[C@H](CC(=O)NCc1ccc(OC)c(OC)c1)C2,.,.,.,.,15,.
Cc1ccc(Nc2nc(CSc3nnnn3C)cs2)cc1,-15,18,1,16,51*,30
O=C(Nc1ccccc1)OCCc1ccccc1,.,.,.,.,13,.
CCOC(=O)c1c(NC(=O)c2ccccc2N(C)S(=O)(=O)c2ccccc2)sc2c1CCCC2,12,-5,2,-10,-1,8
Cc1cc(F)ccc1-c1cc(C(=O)NC2CCCCC2)[nH]n1,.,.,.,.,-9,.
COc1ccc(-n2[nH]c(C)cc2=O)cc1,4,-2,17*,-2,-33,14
COc1cc(SC#N)ccc1N=Cc1c(C)[nH]n(-c2ccc(C)c(C)c2)c1=O,5,3,14,1,80*,14
CCCn1c(/C=C/c2ccccc2)nc2ccccc21,-50,.,1,-9,53*,37
CNc1cncc(-c2cccc(OC)c2F)n1,.,.,.,.,-7,.
COc1ccccc1NC(=O)Cn1cnc2c1c(=O)n(C)c(=O)n2C,-2,0,1,3,-10,7
COc1ccc(Oc2nnnn2-c2ccccc2)cc1,-7,18,-2,10,-3,26
CC(=O)NC(c1cccc(F)c1)c1nc(-c2cnn(C)c2)cs1 (centres undefined),.,.,.,.,-10,.
Cc1ccc(C(=O)CNc2ccc(Cl)cc2)cc1,-8,30,-1,16,-14,-3
